From PubChem BioAssay

Test: S6 kinase pathway phospho-S6 level changes – cell-based, A549, cytoblot, luminescence, serum-stimulated, primary screen (AID 1158);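 also: serum-stimulated A549 lung adenocarcinoma cells; signal is phosphorylated S6 detected by cytoblot immunostaining with HRP secondary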
Conditions: 5 h, higher = more signal
Compound `CC[C@@H]1C=C(C(=O)O)[C@H](c2ccc(Br)cc2)N1S(=O)(=O)c1ccc(C)cc1` has a z-score of -0.283.
Compound `O=C1c2ccccc2[C@](Cc2ccccc2I)(C(=O)NCCN2CCOCC2)[C@H](c2ccc(CO)cc2)N1Cc1ccccc1Cl` has a z-score of -0.0261.
`COC(=O)[C@@]1(Cc2ccc(OC)cc2)[C@H]2c3cc(C(=O)N4CCCC4)n(CCN4CNCC4=O)c3C[C@H]2CN1C(=O)c1ccccc1` showed a z-score of 0.287.
In the case of `COC(=O)[C@@]1(Cc2ccc(OC)cc2)[C@@H]2C(=CC(=O)[C@H]2CC(=O)C(=O)N2CCCC2)CN1C(=O)c1ccccc1`, the z-score is reported as 0.0866.
In the case of `C=CCNC(=O)[C@@H]1[C@H]2C(=O)O[C@H](c3ccccc3)[C@H](c3ccccc3)N2[C@H](c2ccc(O)cc2)[C@@]12C(=O)N(C(=O)OCCOC)c1ccc(C#CCNC(N)=O)cc12`, the z-score is reported as 1.32.
`Cc1ccc(S[C@]2(C(=O)NCCCN(C)C)CC(=O)N(Cc3cc(C(F)(F)F)cc(C(F)(F)F)c3)[C@@H]2c2ccc(CO)cc2)cc1` gave a z-score of 1.11.
With `COc1ccc([Si](C)(C)[C@H]2[C@H](CCO)O[C@@]3(C(=O)N(Cc4ccc(N(C=O)c5ccccc5)cc4)c4ccccc43)[C@@H]2C)cc1` the z-score was 0.788.
With `[N-]=[N+]=Nc1ccccc1[C@H]1OC(c2ccc(OCCCO)cc2)=N[C@@]1(CCS(=O)(=O)c1ccccc1)C(N)=O` the z-score was -0.0187.
`NC(=O)NCC#Cc1ccc2c(c1)[C@]1(C(=O)N2)[C@H](c2ccccc2OCCO)N2[C@H](c3ccccc3)[C@H](c3ccccc3)OC(=O)[C@H]2[C@@H]1C(=O)Nc1nc2ccccc2s1` gave a z-score of -0.0906.
For `CCCC=C(CCC)[C@@H](NC(=O)c1cccs1)c1ccc(C(F)(F)F)cc1`, the z-score was 1.42.
`CN(C)C(=O)[C@]1(Cc2ccccc2N=[N+]=[N-])N=C(c2ccc(OCCCO)cc2)O[C@@H]1c1ccccc1N=[N+]=[N-]` gave a z-score of 2.53.
With `COC(=O)[C@@]1(Cc2ccc(OC)cc2)[C@H]2c3cc(C(=O)N(C)C)n(Cc4ccccn4)c3C[C@H]2CN1C(=O)c1ccccc1` the z-score was 0.704.
Work on `COC(=O)[C@@]1(Cc2ccc(F)cc2)[C@H]2c3cc(C(=O)N4CCCC4)n(CCCNc4ncc(C(F)(F)F)cc4Cl)c3C[C@H]2CN1C(=O)c1ccccc1` yielded a z-score of -0.626.
`O=C(CS)NCCCCCCNC(=O)[C@@H]1C[C@@H]2C(=O)NCC(=O)N2[C@@H]1c1cccc(OCCO)c1` showed a z-score of 0.59.
In the case of `CCOC(=O)C[C@H]1[C@H](OC(=O)c2ccccc2-c2ccccc2)[C@@H](NC(=O)CC(C)C)c2cc(OCCCO)ccc2N1C(=O)Cc1ccc(OC)cc1`, the z-score is reported as 0.633.
In the case of `COc1ccc([C@H]2OC[C@@H]3C[C@@H](Cc4ccccc4)C(=O)N32)cc1`, the z-score is reported as -0.597.
`COc1ccc(CCNC(=O)[C@@]2(C)c3ccccc3C(=O)N(C(C)C)[C@H]2c2ccc(CO)cc2)cc1` gave a z-score of -0.441.
For `C=CCOC(=O)[C@@H]1[C@H]2C(=O)O[C@H](c3ccccc3)[C@H](c3ccccc3)N2[C@H](c2ccc(OCCOC(=O)[C@@H]3C[C@@H]4C(=O)NCC(=O)N4[C@@H]3c3ccc(O)cc3)cc2)[C@@]12C(=O)Nc1ccc(I)cc12`, the z-score was 0.0971.
For `O=C1C[C@@](C(=O)NCCN2CCOCC2)(c2ccc([N+](=O)[O-])cc2)[C@@H](c2ccc(CO)cc2)N1CC12CC3CC(CC(C3)C1)C2`, the z-score was 0.101.
Compound `COCCOC(=O)N1C(=O)[C@@]2(c3cc(C#CCC(C(=O)OC)C(=O)OC)ccc31)[C@H](C(=O)Nc1nc3ccccc3s1)[C@H]1C(=O)O[C@H](c3ccccc3)[C@H](c3ccccc3)N1[C@@H]2c1ccccc1OCCO` has a z-score of 0.0413.
For `COC(=O)[C@@]1(Cc2ccccc2)[C@H]2c3cc(C(=O)N(C)C)n(Cc4ccsc4Br)c3C[C@H]2CN1C(=O)c1ccccc1`, the z-score was -0.259.
`CC1CC/C=C\[C@H]2OC34C=CCN(C(C)(C)C)C(=O)[C@H]3N(CCO)C(=O)[C@@H]4C2C(=O)O1` (stereo partly specified) showed a z-score of 0.615.
For `C=C(CCCC)/C(=C/C[C@@H](OC(C)=O)c1ccc(OCCO)cc1)c1cnc2ccccc2c1`, the z-score was 0.684.
Compound `CC(C)C(O)C1C=CC2C(=O)N(c3ccccc3)C(=O)C2N1Nc1ccc([N+](=O)[O-])cc1` (stereo unspecified) has a z-score of -0.326.
In the case of `C=C(COC)/C(=C/C[C@H](OC(C)=O)c1ccc(CO)o1)c1cc(C(=O)OC)ccc1OC`, the z-score is reported as 0.873.
`COC(=O)[C@@]1(Cc2ccc(OC)cc2)[C@H]2c3cc(C(=O)N(C)C)n(C)c3C[C@H]2CN1C(=O)c1ccccc1` gave a z-score of 0.775.
Work on `CCOC(=O)[C@H]1C/C=C/C[C@H](C(=O)OCC)C(=O)O[C@H]2[C@@H](OC)O[C@H](CO)[C@@H](OC(=O)c3c(OC)cccc3OC)[C@@H]2OC1=O` yielded a z-score of 0.122.
`CC(C)NC(=O)[C@@]1(c2ccc([N+](=O)[O-])cc2)CC(=O)N(C2CCCCC2)[C@@H]1c1ccc(CO)cc1I` gave a z-score of -0.0892.
Compound `CN1C(=O)C2C=CC(C(O)c3ccc([N+](=O)[O-])cc3)N(N3CCCCC3)C2C1=O` (stereo unspecified) has a z-score of -0.919.
Compound `COCCOC(=O)N1C(=O)[C@@]2(c3cc(C#CCNC(N)=O)ccc31)[C@H](C(=O)N1CCN(c3ncccn3)CC1)[C@H]1C(=O)O[C@H](c3ccccc3)[C@H](c3ccccc3)N1[C@@H]2c1ccc(OCCO)cc1` has a z-score of -0.319.
Compound `O=C1NC(=O)C2C1C=CC(C(O)c1cc(C(F)(F)F)cc(C(F)(F)F)c1)N2Nc1ccccn1` (stereo unspecified) has a z-score of -0.822.
Compound `COCCOC(=O)N1C(=O)[C@@]2(c3ccccc31)[C@H](C(=O)N1CCc3cc(OC)c(OC)cc3C1)[C@H]1C(=O)O[C@H](c3ccccc3)[C@H](c3ccccc3)N1[C@@H]2c1ccc(OCCO)cc1` has a z-score of 0.0824.
`COC(=O)C(CC#Cc1ccc2c(c1)[C@]1(C(=O)N2)[C@H](C(=O)Nc2nc3ccccc3s2)[C@H]2C(=O)O[C@H](c3ccccc3)[C@H](c3ccccc3)N2[C@@H]1c1ccccc1OCCO)C(=O)OC` gave a z-score of -0.333.
Work on `CN1C(=O)C2C=CC(C(O)c3ccccc3)N(N(c3ccccc3)c3ccccc3)C2C1=O` (stereo unspecified) yielded a z-score of -0.809.
`COC(=O)[C@@]1(CCS(=O)(=O)c2ccccc2)N=C(c2ccc(OCCCO)cc2)O[C@H]1c1ccccc1CN=[N+]=[N-]` showed a z-score of 0.208.
Compound `COC(=O)[C@H](Cc1ccccc1)N1CC2=C[C@@H](C3CC3)n3c(=O)n(C)c(=O)n3[C@H]2[C@@H]1[C@@H](O)Cc1ccccc1` has a z-score of 0.144.
